HEK293 cAMP ctrl: qHTS Assay for Agonists of the Thyroid Stimulating Hormone Receptor: Activators of Intracellular cAMP Concentrations in Parental HEK 293; parental HEK293 CNG cAMP sensor, membrane potential fluorescence; Potency, µM (doses to about 57.1 µM), without a hit: at the highest dose activation, hits mostly activators; 73,000 compounds, 2.5% hits; AID 938, 2007; note: % of control where 0% means no effect; nearly all actives have a fitted effect of over 55% in size
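Parental HEK 293 cells stably expressing a cAMP-gated CNG channel were loaded with membrane potential dye containing 100 uM RO 20-1724 for 60 min. Compound added for 30 min; depolarization read as fluorescence intensity at 590 nm.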
IkB sig inh: IkB Signaling. ABC-DLBCL IkBa-CBG/CBR dual luciferase ratio, 4 h; response scale: scaled: untreated 0%, proteasome inhibitor 100%. Potency, µM (top dose mostly 57.1 µM), for inactives: top-dose IkBa stabilization activation. 110,000 compounds, 0.04% hits. AID 445, 2006; active = well fitted curve in the direction sought with a large enough effect in the signal ratio, not every such curve was filed as active; inconclusive = small, poorly fitted or top-dose-only effect, or a change in a side signal; the % refers to the signal ratio;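 note: the direction sought is a rising ratio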
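Luminescence ratio of IκBα-fused green versus native red beetle luciferase in OCI-Ly3 cells, 4 h post-doxycycline with compound; red signal alone, scaled from basal (0%) to zero light (-100%), flagged nonspecific or cytotoxic effects.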
CRE-bla Fsk: Cell signaling CRE-BLA (Fsk stim). 71,000 compounds, 2.5% hits. Potency, µM (titrated, usually from 38.2 µM), without a hit: at the top dose activity change, negative = inhibition, most hits filed as activators. CHO CRE-bla reporter (cAMP response element driving beta-lactamase), forskolin EC10, beta-lactamase ratio; active = well fitted activation curve with a large enough effect in the signal ratio, with a control signal flat, not every such curve was filed as active; inconclusive = small, poorly fitted or top-dose-only effect, or effect the other way, or a change in a side signal; the % refers to the signal ratio; note: % of control where 0% means no effect
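The 460nm/530nm emission ratio after CCF4 loading defined %Activity, from which AC50 values were obtained. CRE-bla CHO cells received compound dilution series together with an EC10 level of NKH 477 for 3 hours at 37 degrees Celsius.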
TSHR ag: qHTS Assay for Agonists of the Thyroid Stimulating Hormone Receptor; Thyrotropin receptor (Homo sapiens), P16473; HEK293-CNG-TSHR cells (CNG channel as cAMP sensor), membrane potential dye, cAMP; Potency, µM (series often up to 57.1 µM), for the others: at the highest dose activation, usual class: activators; 73,000 compounds, 0.48% hits; active = well fitted activation curve with a large enough effect in the main read-out, with a control signal flat, not every such curve was filed as active; inconclusive = small, poorly fitted or top-dose-only effect, or a change in a side signal; inactive = no such curve, though single readings can be large or run the other way; % of control where 0% means no effect;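 note: the control signal comes from parental cells without the receptor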
Target sequence (P16473 whole entry, looked up): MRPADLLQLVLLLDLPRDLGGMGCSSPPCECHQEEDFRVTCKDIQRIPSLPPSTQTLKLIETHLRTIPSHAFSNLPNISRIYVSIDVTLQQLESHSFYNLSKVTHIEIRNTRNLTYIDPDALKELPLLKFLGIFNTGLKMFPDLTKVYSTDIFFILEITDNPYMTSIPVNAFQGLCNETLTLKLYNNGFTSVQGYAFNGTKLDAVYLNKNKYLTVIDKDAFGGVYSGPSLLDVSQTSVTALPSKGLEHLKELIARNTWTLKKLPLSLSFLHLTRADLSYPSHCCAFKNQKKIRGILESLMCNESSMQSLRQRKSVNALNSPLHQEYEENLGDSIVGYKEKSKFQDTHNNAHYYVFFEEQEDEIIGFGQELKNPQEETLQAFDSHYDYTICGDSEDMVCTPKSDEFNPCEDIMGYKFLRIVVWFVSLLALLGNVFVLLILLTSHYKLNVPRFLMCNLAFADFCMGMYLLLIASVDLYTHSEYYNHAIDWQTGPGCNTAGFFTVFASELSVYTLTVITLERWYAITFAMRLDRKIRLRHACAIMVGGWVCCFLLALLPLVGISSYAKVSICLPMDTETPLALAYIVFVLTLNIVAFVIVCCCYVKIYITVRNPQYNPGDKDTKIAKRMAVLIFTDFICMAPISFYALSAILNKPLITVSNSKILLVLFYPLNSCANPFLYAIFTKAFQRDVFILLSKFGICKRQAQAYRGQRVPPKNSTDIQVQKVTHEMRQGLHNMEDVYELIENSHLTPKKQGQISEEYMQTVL
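cAMP rise detected as CNG-channel membrane depolarization by fluorescent dye (emission 590 nm), 30 min after compound, following 60 min dye loading containing 100 uM RO 20-1724 at room temperature. Cells: TSHR/CNG HEK 293, with parental CNG HEK 293 as control.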
ERK AVP block: qHTS Assay for Inhibitors of the ERK Signaling Pathway using a Homogeneous Screening Assay; Potency, µM (series often up to 57.5 µM), inactives show at the top dose activity, negative = inhibition, actives largely listed as inhibitors; 72,000 compounds, 0.99% hits; HEK293-V1b, vasopressin-stimulated pERK AlphaScreen; note: % is set by controls: 0 for no effect and ±100 for the full control effect; nearly all actives have a fitted effect of over 55% in size
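Phosphorylated ERK1/2 detected via AlphaScreen bead proximity in lysates of V1b-expressing HEK293 cells given 25 nM vasopressin for 5 min after 30 min compound exposure (37 °C). AC50 from Hill equation; basal DMSO 0%, vasopressin 100%.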
Numbers without * were called inactive; [ ] = remark or other dose. Only some compounds are listed: those with a hit (about 3.6% of all), similar ones and a draw of the others. Unless noted, calls come from the whole dose curve; as a rule, active = well fitted curve in the direction sought with a large enough effect; inconclusive = small, poorly fitted or top-dose-only effect, or another doubt; inactive = no such curve, though single readings can be large; an effect the other way counts as inactive or inconclusive. Potency is the fitted concentration of half-maximal effect.

What do the screens show for `Cc1ccccc1C(=O)Nc1nnc2n1CCS2`?
IkB sig inh: -1%

How did N#Cc1ccccc1-c1ccc2ncnc(NCc3cccs3)c2c1 do in these assays?
HEK293 cAMP ctrl: 16µM*; IkB sig inh: 2%[11.4 µM]; CRE-bla Fsk: inconclusive; TSHR ag: inconclusive; ERK AVP block: -26%

Results for COC(=O)c1ccc(C(NC(=O)OCc2ccccc2)/C(I)=C/[C@@H](C)C(=O)NCc2ccc(OC)c(O)c2)cc1 (stereo partly specified) ?
HEK293 cAMP ctrl: 23%; CRE-bla Fsk: -9%; TSHR ag: 25µM*; ERK AVP block: -16%

Results for COc1ccc(Cc2nc(-c3cccs3)no2)cc1OC ?
HEK293 cAMP ctrl: inconclusive; IkB sig inh: 5%; CRE-bla Fsk: 4µM*; TSHR ag: inconclusive; ERK AVP block: -4%

Results for OC(CCCCN1CCCCC1)c1ccccc1 (stereo unspecified) ?
HEK293 cAMP ctrl: 12%; IkB sig inh: 1%; CRE-bla Fsk: -3%; TSHR ag: 2%; ERK AVP block: 10%

Results for CCCCSc1nc2c(c(=O)[nH]c(=O)n2C)n1CCc1ccccc1 ?
HEK293 cAMP ctrl: inconclusive; IkB sig inh: 5%; CRE-bla Fsk: 10µM*; TSHR ag: inconclusive

Results for CCN(CC)c1ccc(C(=S)N2CCN(c3ccccc3)CC2)cc1 ?
HEK293 cAMP ctrl: 3%; IkB sig inh: 3%; CRE-bla Fsk: 15%; TSHR ag: 1%; ERK AVP block: 32µM*

How did CCc1ccccc1NC(=O)c1cc2nc(-c3ccc(OC)c(OC)c3)cc(C(F)(F)F)n2n1 do in these assays?
IkB sig inh: -3%

Results for COc1ccc(C2(C)NC(=O)N(Cc3cc(Cl)cc4c3OCOC4)C2=O)cc1OC (stereo unspecified) ?
HEK293 cAMP ctrl: 16µM*; IkB sig inh: -1%; CRE-bla Fsk: inconclusive; TSHR ag: inconclusive; ERK AVP block: -24%

How did Cc1cc(NC(=O)C2CCCCC2C(=O)O)no1 (stereo unspecified) do in these assays?
HEK293 cAMP ctrl: -7%; IkB sig inh: 1%; CRE-bla Fsk: inconclusive; TSHR ag: -3%; ERK AVP block: 0%

How did CCOC(=O)C(C)Oc1cccc2c(=O)n(CC(=O)N3CCN(C(=O)OCC)CC3)ccc12 (stereo unspecified) do in these assays?
HEK293 cAMP ctrl: inconclusive; IkB sig inh: 6%; CRE-bla Fsk: 0%; TSHR ag: inconclusive

How did CCOc1ccc(-c2nnc3n2N=C(c2ccc(OC)cc2)CS3)cc1 do in these assays?
HEK293 cAMP ctrl: 4%; TSHR ag: 8%

What do the screens show for `Cn1cccc1C(=O)N1CCC2(CCCN(C(=O)Nc3cccc(F)c3)C2)CC1`?
HEK293 cAMP ctrl: 17%; IkB sig inh: 0%[11.4 µM]; CRE-bla Fsk: -14%; TSHR ag: 10%; ERK AVP block: -16%

How did CCNc1ncc2nc(-c3ccccc3)c(=O)n(CCc3ccccc3)c2n1 do in these assays?
HEK293 cAMP ctrl: 21%; IkB sig inh: -3%[11.4 µM]; CRE-bla Fsk: inconclusive; TSHR ag: 29%; ERK AVP block: inconclusive

What do the screens show for `Cc1oc2ncn(C)c(=O)c2c1C(=O)NCc1ccc(Cl)cc1`?
IkB sig inh: 1%

Results for CCn1c(=O)c(C(=O)NCc2ccccn2)c(O)c2ccccc21 ?
HEK293 cAMP ctrl: inconclusive; IkB sig inh: inconclusive; CRE-bla Fsk: 7.9µM*; TSHR ag: inconclusive; ERK AVP block: -15%

Results for CCN(CC)c1ccc(-n2cc3c(=O)n(C)c(=O)n(C)c3c2)cc1 ?
HEK293 cAMP ctrl: -7%; IkB sig inh: 0%; CRE-bla Fsk: 10µM*; TSHR ag: -10%; ERK AVP block: -8%
